GalR3 antag = human GalR3 antagonism | 360,000 tested, 0.44% active | HEK293 GalR3-CNG cAMP membrane potential fluorescence; galR3 body fused to GalR1 C-terminus | inhibition, % at 3 µM | O60755;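 active means inhibition above the screen-wide average plus 3 SD, cut at about 13% in these data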;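 further: forskolin and galanin both at EC90 stimulate the cells; cAMP rise reported by CNG channel membrane potential dye signal; 0% = forskolin plus galanin with DMSO and 100% = forskolin alone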
Target sequence (O60755 1-299 limits assumed): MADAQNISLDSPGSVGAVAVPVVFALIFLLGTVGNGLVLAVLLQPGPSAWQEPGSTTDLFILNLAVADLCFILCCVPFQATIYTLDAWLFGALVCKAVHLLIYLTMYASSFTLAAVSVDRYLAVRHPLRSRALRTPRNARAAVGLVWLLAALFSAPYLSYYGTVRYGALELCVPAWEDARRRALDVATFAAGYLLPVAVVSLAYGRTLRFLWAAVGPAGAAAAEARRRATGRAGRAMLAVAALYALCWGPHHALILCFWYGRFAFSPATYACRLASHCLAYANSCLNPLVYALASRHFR
SMARCA2 act = activators of SMARCA2 function. AID 652017. activation, % at 9.1 µM. 370,000 tested, 1% active. MG213 cells, MMTV-luciferase reporter, dexamethasone, overnight; in the data active means activation above about 7.8%;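 further: 0% = vehicle wells and 100% = reference activator wells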
Hsp70 act = Hsp70 transcriptional activation, primary screen. activation, % at 10 µM. 200,000 tested, 0.04% active. HeLa Hsp70 promoter luciferase reporter, luminescence; scaled: vehicle 0, proteasome-inhibitor control 100%;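 active means activation above the mean across all tested compounds plus 3 SD, cutoff set per campaign, cut at about 5.5% in these data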;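 further: 100% = MG132 at 30 µM as the positive control and 0% = DMSO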
FXN GAA850 act = activators of GAA850 frataxin (FXN) promoter; HEK293 lucGAA850 FXN promoter luciferase reporter, 24 h; percent of 10 µM SAHA response; activation, % at 6 µM; 360,000 tested, 0.56% active;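 active means activation above the average of all compounds screened plus 3 SD, cutoff fixed separately per campaign, cut at about 7.5% in these data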;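 further: 0% = DMSO wells and 100% = 10 µM SAHA wells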
HIF act = HIF pathway transcriptional activation; U2OS HRE-luciferase reporter, luminescence; normalized: DMSO 0%, desferrioxamine 100%; activation, % at 7.5 µM (by protocol); 300,000 tested, 0.32% active;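 active means mean activation of at least 10% of the iron chelator positive control signal, with at least half of replicates also reaching 10%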
GAA30 FXN cntr = activates GAA30 frataxin promoter, counter-screen for GAA850 activators | HEK293 lucGAA30 FXN promoter luciferase, 24 h; DMSO = 0%, 5 µM ipriflavone = 100% | shares compounds with FXN GAA850 act | activation, % at 6 µM | 1,900 tested, 66% active;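 active means mean activation above the mean of solvent-only control wells plus 3 SD, cut at about 22% in these data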;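 further: counterscreen of GAA850 promoter hits where activity marks nonselective or luminescence artifacts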
GAA850 confirm = confirmation of GAA850 frataxin (FXN) promoter activators | shares compounds with FXN GAA850 act | HEK293 lucGAA850 FXN promoter luciferase reporter, 24 h; 100% = activation by SAHA | activation, % at 6 µM | 1,900 tested, 86% active;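 active means mean activation above a set limit taken from the primary screen, cut at about 8% in these data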;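 further: 0% = DMSO wells and 100% = 10 µM SAHA wells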
The depositor's hits bear a star; . = not tested or not shown. In the library only some 2.2% were active in any assay of this set; here they are far more common.

SMILES | GalR3 antag | SMARCA2 act | Hsp70 act | FXN GAA850 act | HIF act | GAA30 FXN cntr | GAA850 confirm
COc1cccc(C(=O)NN2C(=S)N(c3ccccc3)C(=O)C2CC(N)=O)c1 (stereo not given) | -4 | 7 | . | 7.8* | 2 | 107* | 29*
CC(=O)c1ccc(NC(=O)CSc2nnc(-c3ccco3)c(-c3ccco3)n2)cc1 | -9 | -2 | 0 | 3 | 0 | . | .
O=C(NCC1CCCO1)c1cc(-c2ccc(F)cc2)no1 (stereo not given) | 4 | 0 | . | 11* | 14* | 85* | 31*
C#CCN1CC(N(C)CCOC(=O)CCCc2ccccc2)CS1(=O)=O (stereo not given) | . | 0 | . | . | . | . | .
c1ccc(COc2ccc(OCCCCN3CCCC3)cc2)cc1 | -2 | 19* | 0 | 7.6* | 0 | 83* | 33*
CC(C)(C)SCCNC(=O)/C=C/c1ccc(F)cc1 | 3 | 5 | 0 | 4 | 2 | . | .
CC(C)(C)OC(=O)NCc1cc(F)ccc1/C=C/S(=O)(=O)NCc1ccc(F)cc1 | . | -2 | . | . | . | . | .
COC(=O)[C@H]1C[C@@]2(C)c3ccccc3N(C(=O)OC(C)(C)C)[C@H]2N1C(=O)OC(C)(C)C | . | 2 | . | . | . | . | .
CC1CCC2(CCC(=O)N2CCCO)CC1 (stereo not given) | . | -2 | . | . | . | . | .
Cc1cc(C)c(CN2CCN(C(=O)Cn3cc(C)c(=O)[nH]c3=O)CC2)c(C)c1 | -8 | -1 | . | . | . | . | .
O=S(=O)(Nc1nc2ccccc2nc1N1CCN(c2ccccc2)CC1)c1ccc(F)cc1 | 8 | -2 | 0 | 8.0* | 0 | 18 | 9.7*
C=C1c2cccc(O)c2C(=O)C2C(=O)[C@]3(O)C(=O)C(C(N)=O)C(=O)[C@@H](N(C)C)[C@@H]3[C@@H](O)[C@H]12 (stereo not given in full) | -6 | -5 | . | 18* | . | 16 | 7
COC(=O)[C@H]1C[C@@]2(C#N)c3ccccc3N(C(=O)OC(C)(C)C)[C@H]2N1C(=O)OC(C)(C)C | . | 7 | . | . | . | . | .
CN1CCN(C(=S)NC(=O)c2ccc(Br)cc2)CC1 | -6 | -2 | . | 2 | 0 | . | .
CCn1c(=O)n(CC(=O)N2CCC(C)CC2)c(=O)c2ccccc21 | . | -3 | . | . | . | . | .
COc1cc(/C=N/Nc2nc3ccccc3s2)ccc1OC(=O)c1ccccc1F | 3 | 6 | 0 | 9.3* | 4 | 118* | 41*
O=C(O)/C=C/C(=O)NCc1cn(-c2ccccc2)nc1-c1cccc(Br)c1 | -4 | -2 | 0 | 8.2* | 0 | 30* | 13*
COCCn1c(C)cc(C(=O)Cn2nc(C(=O)O)c3ccccc3c2=O)c1C | 4 | 4 | 0 | 9.4* | 4 | 98* | 35*
Cc1c(Cc2ccccc2)sc(NC(=O)c2ccco2)c1C(N)=O | -3 | 5 | 0 | 8.8* | 0 | 38* | 11*
COc1ccc(C(=O)Nc2ccccc2C(=O)Nc2ccccc2)cc1 | -1 | 0 | . | 2 | . | . | .
CN(CC(=O)Nc1cccc(F)c1)C(=O)CCCN1C(=O)c2cccc3cccc(c23)C1=O | -2 | 1 | . | 14* | -28 | 30* | 11*
COc1ccc(N2C(=O)N3[C@H](c4ccc(Cl)cc4)[C@@H]4C(=O)N(C5CCCCC5)C(=O)[C@@H]4[C@]3(C)C2=O)cc1 | -6 | -1 | . | 14* | -3 | 9 | 5
CCCCOC(=O)Nc1ccc(C(N)=O)cc1 | 0 | 4 | 1 | 3 | 1 | . | .
CCCCC(=O)N/N=C/c1ccc(Sc2cccc3cccnc23)o1 | -5 | 2 | 0 | 15* | 0 | 25* | 7.7*
Cc1ccc(NC(=O)CSc2nn(-c3ccc(Cl)cc3)c(=S)s2)cc1S(=O)(=O)N(C)C | -3 | -7 | 0 | 10* | -1 | 6 | 6
C/C(=N\NC(=O)c1c(Cl)c(C)nn1C)c1ccc(NC(=O)c2ccncc2)cc1 | -10 | -4 | 0 | 2 | 0 | . | .
COc1cccc(C(=O)N[C@H](C(=O)N2CCC[C@H]2C(=O)NC2CCCC2)c2ccccc2)c1 | -1 | -2 | . | . | . | . | .
O=C(/C=C\c1ccccc1OC(=O)c1ccccc1F)c1cc2ccccc2o1 | 0 | 4 | 0 | 10* | 4 | 94* | 29*
COc1cc2sc3cc(NCC[C@@H]4CCCN4C)ccc3c(=O)c2cc1OC | -2 | 7 | . | 9.9* | . | 83* | 42*
CC(C)(C)c1ccc(C(=O)NCCc2ccccc2)cc1 | -11 | 3 | . | -1 | 1 | . | .

Source: PubChem (several laboratories)
